Results taken from the supplement of paper PMC6555819.

Experiments:
Assay in all cases: PBM binding z-score (relative to random genomic background probes); higher = stronger binding; sequences stand for … in GC…GCGATTGACAGCGTAGAATGAAGG
[1] = test system: FXR:RXRa (NR concentration 270 nM, RXRa partner concentration 90 nM)
In short: (§1)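 Binding buffer was PBS pH 7.4 with 2% milk, 0.02% Triton X-100, 1 mM DTT, 0.2 mg/mL BSA and 0.4 mg/ml salmon testes DNA. In it, ligand-free nuclear receptor dimers were incubated 1 h on custom Agilent 4×180K protein-binding microarrays carrying double-stranded probes. Antibodies against each partner (one per run) detected binding, and z-scores were calculated against random background probes after regression normalization of scanned fluorescence.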

[2] = test system: LXRa:RXRa (NR concentration 270 nM, RXRa partner concentration 90 nM)
In short: as §1

[3] = test system: LXRa homodimer (NR concentration 270 nM)
In short: as §1

[4] = test system: LXRb:RXRa (NR concentration 270 nM, RXRa partner concentration 90 nM)
In short: as §1

[5] = test system: LXRb homodimer (NR concentration 270 nM)
In short: as §1

[6] = test system: PPARa:RXRa (NR concentration 270 nM, RXRa partner concentration 90 nM)
In short: as §1

[7] = test system: PPARg:RXRa (NR concentration 180 nM, RXRa partner concentration 90 nM)
In short: as §1

[8] = test system: PPARg:RXRa 270nM:90nM, anti-RXR (NR concentration 270 nM, RXRa partner concentration 90 nM)
In short: as §1

[9] = test system: PPARg:RXRa 30nM:10nM, anti-RXR (NR concentration 30 nM, RXRa partner concentration 10 nM)
In short: as §1

[10] = test system: PPARg:RXRa 90nM:30nM, anti-RXR (NR concentration 90 nM, RXRa partner concentration 30 nM)
In short: as §1

AGAATTAGGTTATTAAGATCAGGGAATTGCGGTC
PBM binding z-score [1]: 0.488
PBM binding z-score [2]: 0.607
PBM binding z-score [3]: 0.495
PBM binding z-score [4]: 0.404
PBM binding z-score [5]: 0.244
PBM binding z-score [6]: 1.87
PBM binding z-score [7]: 1.99
PBM binding z-score [8]: 2.31
PBM binding z-score [9]: 1.74
PBM binding z-score [10]: 1.58

GCTAGCAGGCCAATTGGGTCACTCAATGACGGGC
PBM binding z-score [1]: -0.057
PBM binding z-score [2]: -0.159
PBM binding z-score [3]: -0.545
PBM binding z-score [4]: -0.122
PBM binding z-score [5]: -1.32
PBM binding z-score [6]: 1.83
PBM binding z-score [7]: 1.01
PBM binding z-score [8]: 1.14
PBM binding z-score [9]: -0.473
PBM binding z-score [10]: 0.444

CCGTACGGGTCACTCCAGGTTATAGCATCGGAGT
PBM binding z-score [1]: 5.48
PBM binding z-score [2]: 7.91
PBM binding z-score [3]: 1.62
PBM binding z-score [4]: 5.38
PBM binding z-score [5]: -0.751
PBM binding z-score [6]: 4.45
PBM binding z-score [7]: 2.97
PBM binding z-score [8]: 3.49
PBM binding z-score [9]: 1.05
PBM binding z-score [10]: 1.9

CGAACGAGAGCATGAGTTGATAGCAAATGCCGAT
PBM binding z-score [1]: -0.453
PBM binding z-score [2]: -0.53
PBM binding z-score [3]: -0.103
PBM binding z-score [4]: -0.828
PBM binding z-score [5]: -0.953
PBM binding z-score [6]: -0.357
PBM binding z-score [7]: 0.777
PBM binding z-score [8]: 0.133
PBM binding z-score [9]: -0.214
PBM binding z-score [10]: -0.282

TTACCAAGTTGAAAGGTCGTTGATGCACGCCTTG
PBM binding z-score [1]: 2.79
PBM binding z-score [2]: 2.74
PBM binding z-score [3]: 0.48
PBM binding z-score [4]: 2.17
PBM binding z-score [5]: -0.00674
PBM binding z-score [6]: 3.78
PBM binding z-score [7]: 4.15
PBM binding z-score [8]: 5.58
PBM binding z-score [9]: 3.84
PBM binding z-score [10]: 5.07

TCATCTAGGTAAAGGTGAAAGTCGAACGATATGA
PBM binding z-score [1]: 1.37
PBM binding z-score [2]: 1.5
PBM binding z-score [3]: 0.00636
PBM binding z-score [4]: 1.3
PBM binding z-score [5]: 0.134
PBM binding z-score [6]: 3.3
PBM binding z-score [7]: 3.93
PBM binding z-score [8]: 4.83
PBM binding z-score [9]: 4.58
PBM binding z-score [10]: 4.92

CAAACTAGGTCTAGAGGTCAAAGTCCGCTTCCCG
PBM binding z-score [1]: 4.99
PBM binding z-score [2]: 5.78
PBM binding z-score [3]: 5.83
PBM binding z-score [4]: 4.86
PBM binding z-score [5]: 1.55
PBM binding z-score [6]: 5.14
PBM binding z-score [7]: 5.12
PBM binding z-score [8]: 5.9
PBM binding z-score [9]: 4.3
PBM binding z-score [10]: 5.99

CCGACTGGGGCATGGTTACCATAACGCACAGCCA
PBM binding z-score [1]: -0.978
PBM binding z-score [2]: -0.621
PBM binding z-score [3]: -0.461
PBM binding z-score [4]: -0.438
PBM binding z-score [5]: -1.07
PBM binding z-score [6]: 0.0592
PBM binding z-score [7]: 1.31
PBM binding z-score [8]: 1.11
PBM binding z-score [9]: -0.195
PBM binding z-score [10]: 0.273

ACTAGCAGACCAAGTTTGGGTCACTCAAACAAAG
PBM binding z-score [1]: -0.0358
PBM binding z-score [2]: -0.0494
PBM binding z-score [3]: -0.696
PBM binding z-score [4]: 0.808
PBM binding z-score [5]: -0.744
PBM binding z-score [6]: 1.32
PBM binding z-score [7]: -0.0128
PBM binding z-score [8]: 0.182
PBM binding z-score [9]: -0.186
PBM binding z-score [10]: 0.531

CCGACTGGTGCAAGGTTACCATAACGCACAGCCA
PBM binding z-score [1]: -0.035
PBM binding z-score [2]: 0.459
PBM binding z-score [3]: -0.262
PBM binding z-score [4]: 0.654
PBM binding z-score [5]: -1.22
PBM binding z-score [6]: 0.831
PBM binding z-score [7]: 0.89
PBM binding z-score [8]: 0.462
PBM binding z-score [9]: -0.236
PBM binding z-score [10]: 0.039

CCTCGGAGGACAGAAGGTCACAGCTGTCCGCTTT
PBM binding z-score [1]: 2.65
PBM binding z-score [2]: 3.33
PBM binding z-score [3]: 0.899
PBM binding z-score [4]: 2.27
PBM binding z-score [5]: -0.713
PBM binding z-score [6]: 3.54
PBM binding z-score [7]: 0.989
PBM binding z-score [8]: 2.62
PBM binding z-score [9]: -0.00709
PBM binding z-score [10]: 1.83
